Screens from PubChem.
USP10 block = human USP10 deubiquitinase inhibition. Q14694. purified USP10, Ub-rhodamine fluorescence, 60 min. inhibition, % at 20 µM. hit rate 1.1% among 47,000. AID 1645856
USP8 inh = inhibitors of human USP8 deubiquitinase | P40818 | purified USP8, Ub-rhodamine cleavage fluorescence, 30 min | inhibition, % at 20 µM | hit rate 4.2% among 47,000 | AID 1645853
USP30 block = inhibitors of human USP30 deubiquitinase; purified USP30, Ub-rhodamine cleavage fluorescence; inhibition, % at 25 µM; hit rate 5.3% among 47,000; Q70CQ3; AID 1645860
USP7 block = inhibitors of human USP7 deubiquitinase; Q93009; AID 1645854; purified USP7, Ub-rhodamine cleavage fluorescence; hit rate 0.3% among 47,000; inhibition, % at 20 µM
USP17 inh = human USP17-like deubiquitinase inhibition; inhibition, % at 50 µM; hit rate 6.5% among 47,000; purified USP17, Ub-rhodamine cleavage fluorescence, 3 h; AID 1645855; A8MUK1
USP28 block = inhibitors of human USP28 deubiquitinase; Q96RU2; purified USP28, Ub-rhodamine cleavage fluorescence, 30 min; inhibition, % at 25 µM; hit rate 3% among 47,000; AID 1645857
Target sequence (Q96RU2 whole entry, looked up): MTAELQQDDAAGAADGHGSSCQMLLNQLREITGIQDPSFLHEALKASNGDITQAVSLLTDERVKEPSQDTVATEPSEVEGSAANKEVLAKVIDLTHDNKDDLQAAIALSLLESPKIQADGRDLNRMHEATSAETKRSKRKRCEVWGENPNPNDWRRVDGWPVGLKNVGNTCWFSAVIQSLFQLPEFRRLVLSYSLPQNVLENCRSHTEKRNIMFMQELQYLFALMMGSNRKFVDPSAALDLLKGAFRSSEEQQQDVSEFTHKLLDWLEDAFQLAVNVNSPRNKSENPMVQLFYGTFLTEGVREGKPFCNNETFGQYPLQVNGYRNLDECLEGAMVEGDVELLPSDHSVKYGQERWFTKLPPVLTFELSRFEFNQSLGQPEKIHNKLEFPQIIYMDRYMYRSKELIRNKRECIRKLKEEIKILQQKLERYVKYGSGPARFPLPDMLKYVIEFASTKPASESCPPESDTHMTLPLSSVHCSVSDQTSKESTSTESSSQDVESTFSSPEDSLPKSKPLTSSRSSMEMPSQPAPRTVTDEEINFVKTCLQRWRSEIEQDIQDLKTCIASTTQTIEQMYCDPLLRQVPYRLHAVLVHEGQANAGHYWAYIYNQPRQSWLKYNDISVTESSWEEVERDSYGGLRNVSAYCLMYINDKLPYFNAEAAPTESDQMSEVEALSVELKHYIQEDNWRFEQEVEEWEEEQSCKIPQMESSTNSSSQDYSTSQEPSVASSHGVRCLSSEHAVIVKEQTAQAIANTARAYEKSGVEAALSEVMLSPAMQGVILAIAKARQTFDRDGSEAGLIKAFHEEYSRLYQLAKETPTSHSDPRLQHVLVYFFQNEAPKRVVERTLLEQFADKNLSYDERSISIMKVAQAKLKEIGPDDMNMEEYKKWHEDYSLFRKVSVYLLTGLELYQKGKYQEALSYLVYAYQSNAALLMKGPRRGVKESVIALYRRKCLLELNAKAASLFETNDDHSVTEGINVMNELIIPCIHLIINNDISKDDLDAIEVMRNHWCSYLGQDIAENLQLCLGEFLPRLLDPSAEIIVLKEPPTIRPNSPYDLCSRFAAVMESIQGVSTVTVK
The depositor's hits bear a star; i = inactive; / = no result given. This is a sample that favours compounds with a hit; in the whole collection about 13% have one here. Cut-off read from the data, not from the text of the source: active = inhibition above about 30%; inactive = the rest.

SMILES	USP10 block	USP8 inh	USP30 block	USP7 block	USP17 inh	USP28 block
COc1ccc2c(Sc3ccc(C)cc3)c(C(=O)N3CCCCC3)[nH]c2c1	8.0	11.8	-5.7	6.1	1.0	0.5
COc1ccc(C(=O)N(Cc2ccccc2)C(C)(C)c2ccccc2)c(OC)c1	7.6	10.9	44.2*	-8.5	28.7	12.6
COc1ccc(CSc2nc3ccncc3n2CC(=O)Nc2ccc(C)cc2C)cc1	26.5	28.2	84.2*	13.8	72.1*	70.2*
COc1ccc(C(=O)Nc2c(C(=O)N3CCN(C)CC3)oc3ccccc23)cc1	2.1	0.7	-5.4	-4.7	0.3	-5.1
CN1CCN(CCC(=O)Nc2cc(C(F)(F)F)ccc2Cl)CC1	-0.9	-0.7	13.6	0.1	10.7	7.8
COc1ccc(N(C)S(=O)(=O)c2ccc(Cl)c(C(=O)Nc3cccc(C(C)=O)c3)c2)cc1	-8.7	-0.4	-41.8	-4.2	-17.1	28.2
O=C(c1ccc(F)cc1)N1CCN(c2ncnc3c2nnn3Cc2ccccc2)CC1	0.3	0.2	/	-4.6	7.9	/
CC1CCC2(C(=O)O)CCC3(C)C(=CCC4C5(C)CCC(O)C(C)(C)C5CCC43C)C2C1C (mixture of isomers)	0.7	1.5	40.2*	3.2	22.5	16.4
CCc1ccc(NC(=O)Cn2c(=O)n(-c3ccc(CC(=O)NCc4ccco4)cc3)c(=O)c3ccccc32)cc1	21.4	29.0	-22.4	7.9	47.4*	0.3
COc1ccc(/C=C/C(=O)Nc2c3c(nc4c2CCC4)CCCC3)cc1	-0.6	3.3	61.0*	7.0	37.9*	6.9
O=C(Nc1ccccc1)C1CCCN(C(=O)c2cc3ccccc3[nH]2)C1 (centres undefined)	3.5	22.8	33.4*	3.2	59.9*	9.4
Cn1c(=O)c2c(nc(CN3CCOCC3)n2CCc2ccccc2)n(C)c1=O	3.5	5.4	31.6*	9.4	3.4	1.4
Cc1ccc(Cn2cc(SCC(=O)Nc3ccc(F)cc3F)c3ccccc32)cc1	5.9	2.3	21.5	6.2	31.8*	5.5
COc1ccc(NC(=O)c2sc3nc(-c4cccc([N+](=O)[O-])c4)cn3c2C)cc1OC	3.9	2.3	6.5	1.2	43.9*	-7.7
COc1ccc(CCNC(=O)c2ccc3c(c2)N(Cc2ccc(F)cc2)C(=O)c2ccccc2S3=O)cc1OC (centres undefined)	2.9	-8.9	-24.7	0.9	-7.6	-10.4
COc1ccc(Cn2nnc(C(=O)NC(C)C)c2-n2cccc2)cc1	-5.9	-8.4	-81.0	-22.1	14.6	5.8
COc1ccc(C(=O)NCCc2c[nH]c3ccccc23)cc1[N+](=O)[O-]	-2.8	-70.6	3.5	-81.5	-11.1	39.5*
COc1cc2c(c(OC)c1OC)-c1ccc(NCc3ccccc3F)c(=O)cc1[C@@H](NC(C)=O)CC2	-3.8	-71.6	-99.8	-9.7	-46.5	-21.8
Cc1ccc(S(=O)(=O)Nc2cccc(Cl)c2)cc1NC(=O)CCC(=O)c1ccc(Cl)cc1	33.7*	7.3	17.8	-20.5	0.0	-12.0
CC(C(=O)Nc1ccc2c(c1)OCCO2)N1CCN(c2ccccc2Cl)CC1 (centres undefined)	0.0	-0.6	-24.2	-4.5	-16.7	-6.7
O=S(=O)(c1cccc(F)c1)N1CCn2cccc2C1c1ccc(F)cc1 (centres undefined)	-4.7	-161.4	-63.6	-0.1	/	-12.8
Cc1n[nH]c(C)c1CCc1nc2c3ccccc3nc(SCC(=O)c3ccc(F)cc3)n2n1	0.0	10.8	71.2*	4.2	53.2*	8.4
N#Cc1nc(Cc2ccccc2)oc1N1CCN(c2ccccc2)CC1	6.3	1.8	-1.3	-5.4	0.0	0.0
COCCn1c(C(=O)Nc2ccc(C(C)=O)cc2)cc2c(=O)n(C)c(=O)n(C)c21	-4.7	-2.1	-8.7	2.5	0.0	0.0
Cc1ccnc(NC(=O)c2ccn(COc3ccc(Cl)cc3)n2)c1	2.6	31.0*	71.7*	7.5	46.6*	25.3
SMILES	USP10 block	USP8 inh	USP30 block	USP7 block	USP17 inh	USP28 block
O=C(COC(=O)c1ccc2ccccc2n1)Nc1ccc(Br)cc1	-1.7	-16.3	i	-55.1	-168.4	-172.5
COc1ccc(N(Cc2nc3ccccc3s2)S(=O)(=O)c2ccc3c(c2)OCCO3)cc1	-7.5	-2.1	-83.8	-7.5	-39.6	-16.3
COc1ccc(CCNC(=O)c2cn(-c3ccc(F)cc3)nn2)cc1OC	0.6	3.2	61.5*	2.8	34.2*	8.7
Cc1c(Cc2ccccc2)sc(NC(=O)c2ccc(Cl)cc2)c1C(N)=O	5.1	-12.6	-33.0	-0.2	32.5*	-10.7
O=C(Nc1cccc(-c2nc3cnccc3o2)c1)c1ccc(Br)o1	0.8	66.4*	30.6*	20.3	24.9	3.1
COCCCNc1nc2c(-c3ccc(Cl)cc3)nnn2c2ccccc12	2.4	5.6	7.6	6.4	4.2	-11.4
Cn1cc(C2CCCN2CC(=O)Nc2ccnn2C2CCCC2)cn1 (centres undefined)	-6.7	-11.8	-86.2	-7.8	-7.6	-12.1
O=C(Nc1ccc(N2CCOCC2)cc1)c1cc(=O)[nH]c2ccccc12	8.0	24.1	8.6	6.8	59.7*	9.4
O=C(c1ccc(OC2CCN(Cc3ccc[nH]3)CC2)nc1)N1CCOCC1	0.0	0.6	-15.3	0.3	-67.0	-4.6
Cc1ccc(S(=O)(=O)Nc2cccc(Cl)c2)cc1NC(=O)CCc1ccccc1	14.6	16.9	15.3	2.2	21.5	9.9
Cc1nc2c(c(C)c1CCC(=O)NCc1ccccc1Cl)c(=O)n(C)c(=O)n2C	0.5	-0.4	-11.3	2.4	-0.3	-13.9
O=C(NCc1noc(-c2ccccc2)n1)c1ccc(-c2noc(C3CC3)n2)cc1	3.2	8.2	13.1	4.4	32.4*	27.7
N#Cc1cccc(S(=O)(=O)NC2CCN(c3ccc(F)cc3)C2=O)c1 (centres undefined)	0.2	-7.3	16.4	1.6	0.3	10.2
COc1cccc(S(=O)(=O)N2C[C@@H]3C[C@H]2C[C@@H]3NC(=O)c2ccccc2)c1	-2.4	-13.1	-48.0	-6.1	-1.2	-12.4
CCCCN(C)C(=O)Cn1c(C2CC(=O)N(Cc3ccc(F)cc3)C2)nc2ccccc21 (centres undefined)	-3.7	0.0	4.8	-17.3	48.2*	-7.2
O=C(NC1CCCCC1)c1cc2c(cn1)[nH]c1ccccc12	0.6	-161.1	-35.7	4.1	-38.5	59.3*
Cc1cccc(C(=O)Nc2noc3nc(C)ccc23)c1	2.8	2.9	/	3.4	35.8*	/
COCC(C)Nc1nc2cc(C)nn2c2ccccc12 (centres undefined)	-2.2	1.6	/	1.7	-0.8	/
O=C(CCn1c(=O)c2ccccc2n(CC(=O)OCc2ccccc2)c1=O)NCc1ccc2c(c1)OCO2	47.8*	26.3	26.2	5.6	28.3	8.9
CCN1CCN(CCNC(=O)c2cc(-c3ccccn3)nc3ccccc23)CC1	-7.8	-49.4	-96.9	-15.6	-41.1	-38.8
Cc1ccc2c(c1)CCCN2C(=O)c1cn(Cc2ccccc2)nc1-c1cccnc1	-7.1	53.4*	-168.0	-47.0	-10.0	-33.1
COc1ccc2[nH]c3c(=O)n(Cc4ccncc4)cnc3c2c1	-0.4	-3.5	-0.6	-1.7	6.2	-1.4
